From PubChem BioAssay (NCATS)
Results filed as inconclusive are left out. Calls of active or inactive are those of the source. Unless noted, calls follow the shape of the dose curve; as a rule, active = well fitted curve in the direction sought with a large enough effect; inconclusive = small, poorly fitted or top-dose-only effect, or another doubt; inactive = no such curve, though single readings can be large; an effect the other way counts as inactive or inconclusive.

Tests used:
[1] = Natriuretic polypeptide receptor (hNpr1) antagonism - Pilot counterscreen GloSensor control cell line (AID 1347045; calls by dose curve; also: series mostly up to about 38 µM)
Outline: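 Cells were first seeded and incubated overnight at 37C, then loaded with 2% GloSensor substrate for 2 h. Compounds were added for 30 min at room temperature, followed by a baseline read, 50 uM SNP and a final read after 20 min.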

[2] = molecular target: Atrial natriuretic peptide receptor 1 (Homo sapiens) (UniProt P16066); experiment: Natriuretic polypeptide receptor (hNpr1) antagonism - Pilot screen (AID 1347049; calls by dose curve;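 also: agonist-evoked cGMP luminescence read 20 min after hNppA addition; series mostly up to about 58 µM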)
Atrial natriuretic peptide receptor 1 (Homo sapiens), sequence (P16066 whole entry, looked up): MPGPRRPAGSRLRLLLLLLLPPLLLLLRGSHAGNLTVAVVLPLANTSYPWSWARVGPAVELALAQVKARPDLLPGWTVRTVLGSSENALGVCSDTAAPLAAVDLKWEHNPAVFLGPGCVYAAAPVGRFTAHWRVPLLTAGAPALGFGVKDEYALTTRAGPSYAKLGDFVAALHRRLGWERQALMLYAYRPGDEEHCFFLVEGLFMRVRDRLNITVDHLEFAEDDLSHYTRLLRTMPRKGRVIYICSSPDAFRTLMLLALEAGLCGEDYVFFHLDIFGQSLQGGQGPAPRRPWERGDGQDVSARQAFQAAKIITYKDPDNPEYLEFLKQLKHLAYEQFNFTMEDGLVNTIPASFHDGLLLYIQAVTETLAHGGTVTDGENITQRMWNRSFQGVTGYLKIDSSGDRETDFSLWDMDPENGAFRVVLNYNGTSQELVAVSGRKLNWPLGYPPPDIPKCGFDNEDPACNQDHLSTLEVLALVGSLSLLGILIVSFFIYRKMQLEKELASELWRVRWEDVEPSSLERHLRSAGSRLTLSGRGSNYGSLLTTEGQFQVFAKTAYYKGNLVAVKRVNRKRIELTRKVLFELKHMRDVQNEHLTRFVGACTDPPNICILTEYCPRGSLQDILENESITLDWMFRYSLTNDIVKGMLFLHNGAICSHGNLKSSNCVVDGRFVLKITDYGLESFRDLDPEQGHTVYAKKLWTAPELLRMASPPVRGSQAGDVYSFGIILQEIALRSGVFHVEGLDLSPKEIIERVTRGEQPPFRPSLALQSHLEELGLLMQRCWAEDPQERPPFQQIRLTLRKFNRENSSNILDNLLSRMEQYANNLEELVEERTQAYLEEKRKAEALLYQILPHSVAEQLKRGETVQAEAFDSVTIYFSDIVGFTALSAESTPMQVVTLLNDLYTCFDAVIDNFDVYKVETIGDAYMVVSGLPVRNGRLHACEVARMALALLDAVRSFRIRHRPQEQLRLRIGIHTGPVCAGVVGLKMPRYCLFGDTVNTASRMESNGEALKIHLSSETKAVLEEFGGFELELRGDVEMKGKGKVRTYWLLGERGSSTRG
Outline: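 cGMP-sensor HEK293/hNpr1 cells, 1500/well, plated overnight at 37C. 2% GloSensor reagent, 2 h RT. Compound (23 nL pin transfer) 30 min RT, baseline luminescence pre-read. 0.1 nM hNppA, 20 min RT, post-read.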

[3] = molecular target: Atrial natriuretic peptide receptor 2 (Homo sapiens) (UniProt P20594); experiment: Natriuretic polypeptide receptor (hNpr2) antagonism - Pilot subtype selectivity assay (AID 1347050; calls by dose curve)
Atrial natriuretic peptide receptor 2 (Homo sapiens), sequence (P20594 whole entry, looked up): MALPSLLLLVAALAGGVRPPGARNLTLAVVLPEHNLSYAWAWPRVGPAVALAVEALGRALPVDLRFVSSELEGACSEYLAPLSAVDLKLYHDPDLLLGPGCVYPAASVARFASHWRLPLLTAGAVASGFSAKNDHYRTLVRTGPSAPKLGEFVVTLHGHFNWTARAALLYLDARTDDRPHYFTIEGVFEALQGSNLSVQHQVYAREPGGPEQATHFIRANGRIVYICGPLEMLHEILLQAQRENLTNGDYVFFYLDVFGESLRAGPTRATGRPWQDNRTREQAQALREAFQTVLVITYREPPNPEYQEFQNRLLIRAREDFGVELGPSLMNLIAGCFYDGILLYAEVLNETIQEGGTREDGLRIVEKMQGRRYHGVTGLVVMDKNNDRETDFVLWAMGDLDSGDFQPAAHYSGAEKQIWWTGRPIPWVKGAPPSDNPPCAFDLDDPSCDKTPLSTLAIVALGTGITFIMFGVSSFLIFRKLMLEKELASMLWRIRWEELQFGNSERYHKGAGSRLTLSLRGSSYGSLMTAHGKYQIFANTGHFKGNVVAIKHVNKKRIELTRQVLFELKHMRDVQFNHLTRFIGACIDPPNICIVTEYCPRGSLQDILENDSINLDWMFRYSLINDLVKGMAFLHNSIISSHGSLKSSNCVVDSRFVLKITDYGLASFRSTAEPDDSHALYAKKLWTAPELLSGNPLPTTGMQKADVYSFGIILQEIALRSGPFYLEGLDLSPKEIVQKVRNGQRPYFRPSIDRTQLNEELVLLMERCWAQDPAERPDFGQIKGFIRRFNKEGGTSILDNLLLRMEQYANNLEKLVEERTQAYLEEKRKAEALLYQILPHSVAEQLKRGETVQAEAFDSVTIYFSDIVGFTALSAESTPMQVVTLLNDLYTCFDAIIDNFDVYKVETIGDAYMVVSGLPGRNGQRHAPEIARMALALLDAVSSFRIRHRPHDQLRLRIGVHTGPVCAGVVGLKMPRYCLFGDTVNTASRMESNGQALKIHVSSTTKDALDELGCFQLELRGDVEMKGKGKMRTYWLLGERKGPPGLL
Outline: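 Luminescence from a genetically encoded cGMP luciferase biosensor in hNpr2-expressing HEK293 cells is read before and 20 min after adding 1 nM hNppC. Test compounds, in interplate 1:5 titrations, are added 30-50 min ahead of the agonist.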

[4] = NS1 protein of Zika virus - qHTS assay to identify small molecule inhibitors in human HEK 293 cells (AID 1347053); also: series mostly up to about 46 µM; nearly all actives have a fitted effect of over 55% in size
Outline: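 TR-FRET signal from two anti-ZIKV NS1 antibodies quantified NS1 in HEK 293 cells 24 h after MR766 infection at MOI = 0.5; compounds were added 1 h before virus. Uninfected cells and infected cells defined the NS1 normalization range.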

[5] = molecular target: T1, Tyrosine-protein phosphatase non-receptor type substrate 1 (Homo sapiens) + Leukocyte surface antigen CD47 (Homo sapiens) (UniProt P78324+Q08722); experiment: CD47-SIRPalpha protein protein interaction - LANCE assay qHTS validation (AID 1347057; active = well fitted curve in the direction sought with a large enough effect in the signal ratio, with a control signal flat, not every such curve was filed as active; the % refers to the signal ratio; also: series mostly up to about 38 µM)
T1 sequence (P78324 whole entry, looked up, the tested form may be a part): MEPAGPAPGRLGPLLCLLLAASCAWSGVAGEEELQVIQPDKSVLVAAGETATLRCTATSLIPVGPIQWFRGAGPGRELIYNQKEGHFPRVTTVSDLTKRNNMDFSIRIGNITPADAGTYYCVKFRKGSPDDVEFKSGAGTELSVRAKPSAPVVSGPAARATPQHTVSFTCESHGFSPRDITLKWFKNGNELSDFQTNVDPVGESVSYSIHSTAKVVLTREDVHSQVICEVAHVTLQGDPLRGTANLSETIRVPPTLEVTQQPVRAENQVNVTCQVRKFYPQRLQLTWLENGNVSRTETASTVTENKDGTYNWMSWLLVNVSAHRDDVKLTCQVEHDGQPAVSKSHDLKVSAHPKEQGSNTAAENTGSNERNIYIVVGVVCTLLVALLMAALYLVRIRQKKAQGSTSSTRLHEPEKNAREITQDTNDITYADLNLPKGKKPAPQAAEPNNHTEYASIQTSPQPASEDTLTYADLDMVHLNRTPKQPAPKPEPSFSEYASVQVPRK
T1 sequence (Q08722 whole entry, looked up, the tested form may be a part): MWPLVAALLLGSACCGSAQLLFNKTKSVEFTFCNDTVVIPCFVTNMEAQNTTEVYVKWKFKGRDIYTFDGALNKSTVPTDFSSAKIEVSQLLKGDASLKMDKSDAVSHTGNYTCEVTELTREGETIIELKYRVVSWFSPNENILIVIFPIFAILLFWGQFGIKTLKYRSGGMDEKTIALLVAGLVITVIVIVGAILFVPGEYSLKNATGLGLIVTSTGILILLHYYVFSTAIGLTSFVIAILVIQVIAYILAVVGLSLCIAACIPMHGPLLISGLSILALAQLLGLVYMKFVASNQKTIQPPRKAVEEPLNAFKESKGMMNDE
Outline: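 Inhibition of soluble CD47/SIRPalpha ectodomain association by titrated compounds, measured as 665/615 nm time-resolved FRET ratio after sequential 30 min room-temperature incubations.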

[6] = molecular target: T1, Tyrosine-protein phosphatase non-receptor type substrate 1 (Homo sapiens) + Leukocyte surface antigen CD47 (Homo sapiens); experiment: CD47-SIRPalpha protein protein interaction - Alpha assay qHTS validation (AID 1347059);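 also: bead proximity luminescence from CD47 binding SIRPalpha after compound preincubation with SIRPalpha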
Outline: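 SIRPalpha-biotin 25 nM + cpd, 30 min RT, dark; add CD47-His 12.5 nM, 30 min; add Ni-NTA/SAV beads 10 ug/mL, 30 min; AlphaScreen. Buffer PBS pH 7.4 + 0.05% IGEPAL CA-630. Non-biotinylated SIRPalpha as control inhibitor.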

[7] = molecular target: Parathyroid hormone/parathyroid hormone-related peptide receptor (Homo sapiens) (UniProt Q03431); experiment: qHTS for PTHR1 Agonists: Optimization Screen against the NCGC LOPAC library (AID 1347079);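 also: GloSensor cAMP luminescence in HEK-293 GP2 cells expressing human PTHR1 with IBMX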
Parathyroid hormone/parathyroid hormone-related peptide receptor (Homo sapiens), sequence (Q03431 whole entry, looked up): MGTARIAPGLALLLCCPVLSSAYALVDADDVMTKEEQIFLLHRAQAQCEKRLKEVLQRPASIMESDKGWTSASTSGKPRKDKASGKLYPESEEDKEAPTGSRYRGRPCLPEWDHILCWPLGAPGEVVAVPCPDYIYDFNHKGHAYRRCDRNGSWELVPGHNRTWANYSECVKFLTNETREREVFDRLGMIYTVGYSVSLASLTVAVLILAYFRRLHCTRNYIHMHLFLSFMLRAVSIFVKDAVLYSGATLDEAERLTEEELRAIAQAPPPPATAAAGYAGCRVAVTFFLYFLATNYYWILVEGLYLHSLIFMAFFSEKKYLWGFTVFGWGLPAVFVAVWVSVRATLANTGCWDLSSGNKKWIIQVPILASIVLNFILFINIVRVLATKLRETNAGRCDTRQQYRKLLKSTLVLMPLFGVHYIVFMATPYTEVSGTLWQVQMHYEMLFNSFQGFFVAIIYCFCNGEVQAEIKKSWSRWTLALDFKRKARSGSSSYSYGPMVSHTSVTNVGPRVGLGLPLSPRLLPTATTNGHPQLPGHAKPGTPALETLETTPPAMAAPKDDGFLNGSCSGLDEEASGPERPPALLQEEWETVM
Outline: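 HEK-293 GP2 cells, PTHR1 + GloSensor cAMP; 3000 cells/well, o/n. Luciferin + IBMX 0.5mM each (stock), 1 hr 37C. Cpd titration, 1 hr 37C. Lum after 15 min RT. Ctrl M-PTH(1-15) top 10uM.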

[8] = qHTS for Inhibitors of the Functional Ribonucleoprotein Complex (vRNP) of Lassa (LASV) Arenavirus: LASV Primary Screen - GLuc reporter signal (AID 1347082; calls by dose curve; tested in HEK293 reporter line; also: nearly all actives have a fitted effect of over 60% in size; also: potency is read from the fitted curve at half-maximal effect)
[9] = P-glycoprotein substrates identified in KB-8-5-11 adenocarcinoma cell line, qHTS therapeutic library screen (AID 1346987); also: nearly all actives have a fitted effect of over 65% in size; also: potency is read from the fitted curve at half-maximal effect
Outline: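 Luminescence from CellTiter-Glo, read 5 min after addition, quantified survival of KB-8-5-11 (P-gp-overexpressing) cells exposed to compounds for 72 h. AC50 was derived from concentration-response curves.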

[10] = molecular target: T1, Tyrosine-protein phosphatase non-receptor type substrate 1 (Homo sapiens) + Leukocyte surface antigen CD47 (Homo sapiens); experiment: CD47-SIRPalpha protein protein interaction - HTRF assay qHTS validation (AID 1347058; active = well fitted curve in the direction sought with a large enough effect in the signal ratio, not every such curve was filed as active; the % refers to the signal ratio; also: series mostly up to about 38 µM)
Outline: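 Soluble extracellular domains (6His-CD47, Avi-tag-biotinylated SIRPalpha) in PBS pH 7.4 with 0.05% IGEPAL CA-630. Compounds were preincubated 30 min at RT with CD47 and anti-His-Eu, then SIRPalpha and SAV-XL665 were added. TR-FRET 665/615 ratio.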

Measured: Potency

CNCCc1ccc(O)c(O)c1
not listed: [9] | [10]
inactive: all other assays above

NC1CCc2cc(O)c(O)cc2C1 (stereo not given)
not listed: [9] | [10]
inactive: all other assays above

CCCN(CCC)[C@@H]1CCc2ccc(O)cc2C1
not listed: [9] | [10]
inactive: all other assays above

CC(=O)O[C@@]12CO[C@H]1C[C@H](O)[C@@]1(C)C(=O)[C@H](O)C3=C(C)[C@@H](O)C[C@@](O)([C@@H](OC(=O)c4ccccc4)[C@@H]21)C3(C)C
inactive: [8]
active: [9] 7.43 µM

O=C(O)Cc1cnc[nH]1
not listed: [9] | [10]
inactive: all other assays above

CS(=N)(=O)CC[C@H](N)C(=O)O (stereo not given in full)
not listed: [9] | [10]
inactive: all other assays above

CC(C)(C)NC[C@H](O)c1ccc(O)cc1Cl
inactive: [9] | [8]

O=C(Cc1ccc(Cl)c(Cl)c1)N1CCCCC1CN1CCCC1 (stereo not given)
not listed: [9] | [10]
inactive: all other assays above

CC(C)Oc1cccnc1N(C)C1CCN(Cc2ccccc2)CC1
not listed: [9]
inactive: all other assays above

Cn1cnc(CCN)c1
not listed: [9] | [10]
inactive: all other assays above

NC(=NCCC[C@H](N)C(=O)O)N[N+](=O)[O-]
not listed: [9]
inactive: all other assays above

Oc1ccc2c3c1O[C@H]1[C@@H](O)C=C[C@H]4[C@@H](C2)NCC[C@@]341
inactive: [9] | [8]

C/C=C(/C)C(=O)O[C@H]1C(C)=C2[C@H]([C@@H]1OC(=O)CCCCCCC)[C@@](C)(OC(C)=O)C[C@H](OC(=O)CCC)[C@@]1(O)[C@H]2OC(=O)[C@@]1(C)O
active: [9] 2.06 µM
inactive: [5] | [6] | [7]

O=C(O)CNC(=O)c1c(O)c2ccccc2n(Cc2ccccc2)c1=O
inactive: [9] | [8]

c1cc2ccc3cccc4ccc(c1)c2c34
inactive: [9] | [8]

NCc1cc(=O)[nH]o1
not listed: [9] | [10]
inactive: all other assays above

ClC1=C(Cl)[C@]2(Cl)[C@@H]3[C@@H]4C[C@@H]([C@H]5O[C@@H]45)[C@@H]3[C@@]1(Cl)C2(Cl)Cl
inactive: [9] | [8]

CC(=O)[C@H]1CCC2C3CC[C@H]4C[C@H](O)CC[C@]4(C)C3CC[C@@]21C (stereo not given in full)
not listed: [9]
inactive: all other assays above

O=C(O)COc1nc(Cl)c(Cl)cc1Cl
inactive: [9] | [8]

NC(CP(=O)(O)O)C(=O)O (stereo not given)
not listed: [9] | [10]
inactive: all other assays above

O=[N+]([O-])c1c(Cl)c(Cl)cc(Cl)c1Cl
inactive: [9] | [8]

Clc1cnc(Oc2ccc(Oc3ncc(Cl)cc3Cl)cc2)c(Cl)c1
not listed: [9] | [10]
inactive: all other assays above

C[C@@H](N)Cc1cnc[nH]1
not listed: [9] | [10]
inactive: all other assays above

C[C@]12CCC3C(CC[C@H]4C[C@H](O)CC[C@]34C)C1CC[C@@H]2C(=O)CO (stereo not given in full)
not listed: [9]
inactive: all other assays above

CCCN(CCC)C1CCc2ccc(O)cc2C1 (stereo not given)
not listed: [9]
inactive: all other assays above

C#CCOC(=O)C1=CCCN(C)C1
not listed: [9] | [10]
inactive: all other assays above

C=CC(=O)NCNC(=O)C=C
inactive: [9] | [4] | [8]

C[N+]1(C)C2CCC1CC(OC(=O)C(CO)c1ccccc1)C2 (stereo not given)
not listed: [9] | [10]
inactive: all other assays above

CCCCC(CC)COC(=O)c1ccccc1C(=O)OCC(CC)CCCC (stereo not given)
inactive: [9] | [4] | [8]

CC1(C)SCCN(S(=O)(=O)c2ccc(OCC#CCO)cc2)[C@@H]1C(=O)NO
inactive: [8]

c1ccc2sc(C3(N4CCCCC4)CCCCC3)cc2c1
not listed: [4] | [9] | [10]
inactive: all other assays above

NCCc1c[nH]c2ccccc12
not listed: [4] | [9] | [10]
inactive: all other assays above

Cn1cncc1[C@@](N)(c1ccc(Cl)cc1)c1ccc2c(c1)c(-c1cccc(Cl)c1)cc(=O)n2C
inactive: [8]

O=S(=O)(c1ccc(Cl)cc1)c1ccc(Cl)cc1
inactive: [4] | [8]

CC1(C)CC/C(=C/c2ccc(Cl)cc2)C1(O)Cn1cncn1 (stereo not given)
inactive: [4] | [8]

CCCN1CCO[C@@H]2c3cc(O)ccc3OC[C@H]21
not listed: [4] | [9] | [10]
inactive: all other assays above

COc1ccc(C(=O)c2c(C)n(CCN3CCOCC3)c3cc(I)ccc23)cc1
inactive: [4]

CC1=C(C(=O)O)N2C(=O)[C@@H](N)[C@H]2SC1
inactive: [4] | [8]

CC(C)(C)c1cc(NC(=O)Nc2ccc(-c3cn4c(n3)sc3cc(OCCN5CCOCC5)ccc34)cc2)no1
inactive: [8]

Cc1cccc(-c2[nH]ncc2-c2ccc3ncccc3n2)n1
inactive: [8]

CCC(=O)O[C@@H]1C=C2CCC3C(CCC4(C)C3CC[C@@H]4OC(=O)CC)C2CC1 (stereo not given in full)
inactive: [4] | [8]

Nc1ccc(Cl)cc1N
inactive: [4] | [8]

O=[N+]([O-])c1c2ccccc2cc2ccccc12
inactive: [4] | [8]

C=CCC1=C(C)C(OC(=O)C2C(C=C(C)C)C2(C)C)CC1=O (stereo not given)
inactive: [4]

O=C(O)[C@@H]1CCN1
not listed: [4] | [9] | [10]
inactive: all other assays above

CCCCCCCCCCC(CO)CCCCCCCC (stereo not given)
inactive: [8]

O=C(NOC[C@H](O)CO)c1ccc(F)c(F)c1Nc1ccc(I)cc1F
inactive: [8]

Cc1nn(Cc2ccccc2Cl)c(C)c1CN(C)CC(O)COc1ccc(Cl)cc1 (stereo not given)
inactive: [8]

CC1(C)OC2=C(C(=O)c3ccccc3C2=O)[C@H](NCc2ccccc2)[C@H]1O
active: [8] 2.73 µM

C[C@@]12O[C@@H](C[C@]1(O)CO)n1c3ccccc3c3c4c(c5c6ccccc6n2c5c31)CNC4=O
active: [8] 9.68 µM

NCCc1c[nH]c2ccc(O)cc12
not listed: [4] | [9] | [10]
inactive: all other assays above

CCCCC/C(C=O)=C\c1ccccc1
inactive: [8]

CCCCc1ccc(NS(=O)(=O)c2ccc(C)c(C(=O)N3CCN(c4cccc(C)c4C)CC3)c2)cc1
inactive: [8]

COc1cc(C(O)CN)ccc1O (stereo not given)
not listed: [4] | [9] | [10]
inactive: all other assays above

CS(=O)(=O)c1ccc(C(=O)Nc2ccc(Cl)c(-c3ccccn3)c2)c(Cl)c1
inactive: [8]

CN(C)c1ccc(Nc2nc(N)n(C(=O)c3c(F)cccc3F)n2)cc1
inactive: [8]

CCNC(=O)c1noc(-c2cc(C(C)C)c(O)cc2O)c1-c1ccc(CN2CCOCC2)cc1
active: [8] 0.611 µM

NC(N)=NOCCC(N)C(=O)O (stereo not given)
not listed: [4] | [9] | [10]
inactive: all other assays above

COc1ccc(C(c2ccc(OC)cc2)C(Cl)(Cl)Cl)cc1
inactive: [4]

COc1cc2c(cc1O)CC[C@@H]1[C@@H]2CC[C@]2(C)[C@@H](O)CC[C@@H]12
inactive: [8]

CNC(=O)c1ccc(N2C(=S)N(c3ccc(C#N)c(C(F)(F)F)c3)C(=O)C2(C)C)cc1F
inactive: [8]

O=C(Nc1ccccc1-c1ccc(Cl)cc1)c1cccnc1Cl
inactive: [4] | [8]

COc1cc2ncnc(-n3nc(-c4ccccn4)nc3N)c2cc1OC
active: [8] 13.7 µM

CNCCc1c[nH]c2ccc(O)cc12
not listed: [4] | [9] | [10]
inactive: all other assays above

CC(C)Oc1cccc(NC(=O)c2ccccc2C(F)(F)F)c1
inactive: [4] | [8]

CC(C)C(C)(C)C(C)(C)C(C)(C)S
inactive: [8]

O=S(=O)(N=Cc1c(O)ccc2ccccc12)c1cccs1
inactive: [8]

Nc1ccc([N+](=O)[O-])cc1
inactive: [4]
